Experimental data reported in PubChem BioAssay (NCATS).
Inconclusive results are not listed. Unmarked numbers belong to inactive results. Active and inactive are the calls of the source. Calls follow the shape of the dose curve; as a rule, active = well fitted cell-killing curve with a large enough effect; inconclusive = small, poorly fitted or top-dose-only effect, or effect the other way; inactive = no such curve, though single readings can be large or run the other way.

Columns and labels:
[1] = Quantitative High-Throughput drug screen in 47 multiple myeloma cell lines against the NCATS MIPE library collection: OCIMY5_PLB cell viability assay (AID 1918988); also: nearly all actives have a fitted effect of over 65% in size
Summary of the method: (§1)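 qHTS format: cells plated (500/well), pin-dosed with MIPE 4.0 compounds, kept 48 h at 37 °C. Readout was CellTiter-Glo luminescence, median RLU.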

[2] = Quantitative High-Throughput drug screen in 47 multiple myeloma cell lines against the NCATS MIPE library collection: OPM1_PLB cell viability assay (AID 1918989); also: nearly all actives have a fitted effect of over 40% in size
Summary of the method: as §1

[3] = Quantitative High-Throughput drug screen in 47 multiple myeloma cell lines against the NCATS MIPE library collection: SKMM1_PLB cell viability assay (AID 1919863); conditions: SKMM1 myeloma viability, CellTiter-Glo ATP, 48 h; viability: active compounds read low; also: nearly all actives have a fitted effect of over 35% in size
Summary of the method: as §1

[4] = Quantitative High-Throughput drug screen in 47 multiple myeloma cell lines against the NCATS MIPE library collection: U266_ATCC cell viability assay (AID 1919864); also: nearly all actives have a fitted effect of over 35% in size;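 as to viability (% of DMSO control): 0% = media-only wells without cells and 100% = DMSO-only wells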
Summary of the method: as §1

[5] = Quantitative High-Throughput drug screen in 47 multiple myeloma cell lines against the NCATS MIPE library collection: XG6_PLB cell viability assay (AID 1919865); also: nearly all actives have a fitted effect of over 40% in size
Summary of the method: as §1

[6] = Quantitative High-Throughput drug screen in 47 multiple myeloma cell lines against the NCATS MIPE library collection: XG1_PLB cell viability assay (AID 1919866); also: nearly all actives have a fitted effect of over 35% in size
Summary of the method: as §1

[7] = Quantitative High-Throughput drug screen in 47 multiple myeloma cell lines against the NCATS MIPE library collection: VP6_DJ cell viability assay (AID 1919867); also: nearly all actives have a fitted effect of over 40% in size;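 as to viability (% of DMSO): 100% = DMSO-only wells and 0% = wells with media alone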
Summary of the method: as §1

[8] = Quantitative High-Throughput drug screen in 47 multiple myeloma cell lines against the NCATS MIPE library collection: PE2_PLB cell viability assay (AID 1919869); also: nearly all actives have a fitted effect of over 35% in size
Summary of the method: as §1

[9] = Quantitative High-Throughput drug screen in 47 multiple myeloma cell lines against the NCATS MIPE library collection: OCIMY7_PLB cell viability assay (AID 1918987); conditions: OCI-MY7 myeloma viability, CellTiter-Glo ATP, 48 h; viability (% of DMSO): at 45.8 µM (top of the series); also: nearly all actives have a fitted effect of over 65% in size
Summary of the method: as §1

[10] = Quantitative High-Throughput drug screen in 47 multiple myeloma cell lines against the NCATS MIPE library collection: UTMC2_PLB cell viability assay (AID 1919868); conditions: CellTiter-Glo ATP luminescence, 48 h; viability (% of DMSO control): at 45.8 µM (top of the series); also: nearly all actives have a fitted effect of over 55% in size;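 as to viability (% of DMSO control): 100% = DMSO-only wells and 0% = media-only wells without cells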
Summary of the method: as §1
Potency is read from the fitted curve at half-maximal effect.

Cc1cnc(CNC(=O)c2c(=O)c3ccc(N4CCCN(C)CC4)nc3n3c2sc2ccccc23)cn1
Potency [1]: 10.2 µM (active)
Potency [2]: inactive
Potency [3]: 5.75 µM (active)
Potency [4]: 1.82 µM (active)
Potency [5]: 5.12 µM (active)
Potency [6]: inactive
Potency [7]: inactive
Potency [8]: inactive

Cn1cc(-c2ccc3nnc(Sc4ccc5ncccc5c4)n3n2)cn1
Potency [9]: inactive
Potency [2]: inactive
Potency [5]: 26.4 µM (active)
Potency [7]: 18.7 µM (active)

N#Cc1c(N(CC(=O)O)CC(=O)O)sc(C(=O)O)c1CC(=O)O
Potency [9]: 8.33 µM (active)
viability [3]: 102%
Potency [4]: inactive
Potency [8]: 14.8 µM (active)

O=[N+]([O-])c1ccc(Nc2ccccc2-c2ccccc2)c2nonc12
Potency [9]: 18.7 µM (active)
Potency [2]: 26.4 µM (active)
Potency [8]: 20.9 µM (active)

Cc1c(C(=O)Nc2ccc(N3C[C@@H](C)O[C@@H](C)C3)nc2)cccc1-c1ccc(OC(F)(F)F)cc1
Potency [9]: 9.35 µM (active)
Potency [3]: 26.4 µM (active)
Potency [4]: 5.9 µM (active)
Potency [8]: inactive

CNC(=O)[C@H](Cc1ccccc1)NC(=O)[C@H](CC(C)C)[C@H](CSc1cccs1)C(=O)NO
Potency [9]: 14.8 µM (active)
Potency [2]: inactive
Potency [5]: 7.43 µM (active)
Potency [6]: 9.35 µM (active)
Potency [8]: 16.6 µM (active)

CN(C)CCN(Cc1ccc(Cl)cc1)c1ccccn1
Potency [9]: 14.8 µM (active)
Potency [7]: 20.9 µM (active)
Potency [10]: 16.6 µM (active)

CN(C)CCCNC(=O)c1ccc(-c2cc(O)c3ncccc3c2)cc1
Potency [1]: 20.9 µM (active)
Potency [2]: 16.6 µM (active)
Potency [3]: 14.8 µM (active)
Potency [4]: 20.9 µM (active)

C=CC(=O)Nc1cccc(Sc2nc(Nc3ccc(N4CCN(C)CC4)cc3)ncc2Cl)c1
Potency [9]: 0.743 µM (active)
Potency [5]: 0.526 µM (active)
Potency [6]: 1.05 µM (active)

CC[C@H](C)n1cc(C)c2c(C(=O)NCc3c(C)cc(C)[nH]c3=O)cc(-c3ccc(N4CCNCC4)nc3)cc21
Potency [9]: 23.5 µM (active)
Potency [3]: 20.9 µM (active)
Potency [4]: 16.6 µM (active)
Potency [5]: 16.6 µM (active)
Potency [7]: 11.8 µM (active)
Potency [8]: 23.5 µM (active)

CC1=C(C(=O)Nc2cc3cn[nH]c3cc2F)C(c2ccc(C(F)(F)F)cc2)CC(=O)N1 (stereo not given)
Potency [1]: inactive
Potency [2]: inactive
viability [3]: 160%
Potency [4]: inactive
Potency [5]: inactive
Potency [10]: 8.33 µM (active)
Potency [8]: inactive

Cc1ccc(S(=O)(=O)OCC(=O)Nc2ccc(C(=O)O)c(O)c2)cc1
Potency [1]: 18.7 µM (active)
Potency [2]: inactive
viability [3]: 102%
Potency [5]: 3.72 µM (active)
Potency [7]: 16.6 µM (active)
Potency [8]: 20.9 µM (active)

COc1cc2nccc(Oc3ccc(NC(=O)Nc4cc(C)on4)c(Cl)c3)c2cc1OC
Potency [1]: 16.6 µM (active)
Potency [2]: 20.9 µM (active)
Potency [4]: 20.9 µM (active)
Potency [5]: 0.118 µM (active)

O=c1[nH]c(=O)n([C@H]2C[C@@H](O)[C@@H](CO)O2)cc1I
Potency [1]: inactive
Potency [2]: inactive
viability [3]: 119%
Potency [5]: inactive
Potency [7]: inactive
Potency [8]: inactive

C[C@@H](O[C@H]1OCCN(Cc2n[nH]c(=O)[nH]2)[C@@H]1c1ccc(F)cc1)c1cc(C(F)(F)F)cc(C(F)(F)F)c1
Potency [1]: 23.5 µM (active)
Potency [2]: 23.5 µM (active)
Potency [3]: 23.5 µM (active)
Potency [5]: 16.6 µM (active)
Potency [10]: 33.2 µM (active)
Potency [8]: 20.9 µM (active)

CCN1CCN(c2ccc(Nc3cc(N(C)C(=O)Nc4c(Cl)c(OC)cc(OC)c4Cl)ncn3)cc2)CC1
Potency [1]: 13.2 µM (active)
Potency [2]: 0.0235 µM (active)
Potency [4]: inactive
Potency [5]: 6.62 µM (active)
Potency [6]: 11.8 µM (active)
Potency [7]: 23.5 µM (active)
Potency [8]: inactive

CN(C)c1ccccc1CN1CCCN(Cc2ccccc2N(C)C)C1c1ccncc1
Potency [1]: 20.9 µM (active)
Potency [2]: 20.9 µM (active)
Potency [3]: 20.9 µM (active)
Potency [4]: 14.8 µM (active)
Potency [5]: 16.6 µM (active)
Potency [7]: 18.7 µM (active)
Potency [8]: 18.7 µM (active)

CC(C)CN(C[C@H](O)[C@H](Cc1ccccc1)NC(=O)O[C@H]1CCOC1)S(=O)(=O)c1ccc(N)cc1
Potency [1]: 2.96 µM (active)
Potency [2]: 26.4 µM (active)
viability [3]: 121%
Potency [6]: 20.9 µM (active)
Potency [7]: 20.9 µM (active)

C#CCN(C)CC1=Cc2ccccc2Oc2ccccc21
Potency [1]: 20.9 µM (active)
Potency [2]: inactive
Potency [5]: inactive
Potency [6]: inactive
Potency [8]: inactive

CCOC(=O)c1c(CSc2ccccc2)n(C)c2cc(Br)c(O)c(CN(C)C)c12
Potency [1]: 16.6 µM (active)
Potency [2]: 5.26 µM (active)
Potency [3]: 6.62 µM (active)
Potency [5]: 14.8 µM (active)

C[C@@H]1[C@H](C)CC[C@]2(C(=O)O)CC[C@]3(C)C(=CC[C@@H]4[C@@]5(C)CC[C@H](O)C(C)(C)[C@H]5CC[C@]43C)[C@@H]12
Potency [1]: 1.52 µM (active)
Potency [2]: inactive
Potency [3]: 24.1 µM (active)
Potency [6]: 1.36 µM (active)
Potency [8]: inactive

Cc1cn([C@@H]2C[C@@H](O)[C@H](CO)O2)c(=O)[nH]c1=O
Potency [1]: inactive
Potency [2]: inactive
viability [3]: 137%
Potency [5]: inactive
Potency [7]: inactive
Potency [10]: inactive
Potency [8]: inactive

Cn1c(=O)c(-c2c(Cl)cccc2Cl)cc2cnc(Nc3cccc(C(=O)O)c3)nc21
Potency [1]: 13.2 µM (active)
Potency [2]: inactive
Potency [4]: inactive
Potency [5]: 0.187 µM (active)
Potency [7]: 0.235 µM (active)
viability (% of DMSO control) [10]: 127% (active)
Potency [8]: inactive
